Screens from PubChem BioAssay.
An excerpt weighted towards active compounds, which were near 6.2% of everything screened.
VP16 counter – counter-screen for ROR gamma inhibitors: Gal4-VP16 reporter; Drosophila S2 Gal4-VP16 UAS-luciferase, luminescence, 20 h; Potency, µM (titrated, usually from 53.6 µM), hits mostly inhibitors; hit rate 3.5% among 310,000;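 further: Gal4-VP16 expression switched on by copper sulfate through the metallothionein promoter; nearly all actives have a fitted effect of over 50% in size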
KinaseGlo FLuc – blocks Kinase-Glo luciferase, a counter-screen artifact | Q27757 | Kinase-Glo luciferase, ATP luminescence, 8 min | Potency, µM (titrated, usually from 38.3 µM), actives largely listed as inhibitors | hit rate 0.28% among 200,000; further: nearly all actives have a fitted effect of over 60% in size
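Compounds were added to a substrate mix at pH 7.2 (50 mM imidazole, 10 uM ATP, within the enzyme's linear range), followed by Kinase-Glo detection reagent; luminescence was measured after 8 minutes at ambient temperature.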
RORgamma inh – inhibitors of mouse ROR gamma transcriptional activity | Drosophila S2 Gal4-RORgamma UAS-luciferase reporter, 20 h | AID 2551 | P51450 | Potency, µM (highest dose often 53.6 µM), hits mostly inhibitors | hit rate 5.4% among 310,000; further: nearly all actives have a fitted effect of over 60% in size
Target sequence (P51450 whole entry, looked up, the tested form may be a part): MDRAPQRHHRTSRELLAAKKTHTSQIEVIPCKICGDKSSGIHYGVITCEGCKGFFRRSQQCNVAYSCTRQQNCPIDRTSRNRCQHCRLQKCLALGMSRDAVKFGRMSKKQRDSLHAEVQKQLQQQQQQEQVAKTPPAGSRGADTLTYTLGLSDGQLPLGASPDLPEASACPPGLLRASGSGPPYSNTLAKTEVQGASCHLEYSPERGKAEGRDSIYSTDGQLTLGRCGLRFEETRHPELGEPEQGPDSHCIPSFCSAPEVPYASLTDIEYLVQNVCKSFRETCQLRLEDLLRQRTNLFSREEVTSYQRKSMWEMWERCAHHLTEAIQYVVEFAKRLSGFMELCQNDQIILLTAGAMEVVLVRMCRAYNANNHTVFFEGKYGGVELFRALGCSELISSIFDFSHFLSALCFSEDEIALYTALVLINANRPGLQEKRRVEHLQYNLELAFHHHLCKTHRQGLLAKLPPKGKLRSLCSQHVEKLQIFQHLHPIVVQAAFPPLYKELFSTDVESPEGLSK
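In this cell-based reporter format, copper sulfate (700 uM final) drives Gal4–ROR gamma fusion expression from a metallothionein promoter in Drosophila Schneider cells; compounds preincubated 1 hr, reporter read after 20 hr at ambient temperature.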
Each line names hits and unclear results; the compound was inactive in the other large screens. The call rests on the fitted dose curve; in most records, active means well fitted curve in the direction sought with a large enough effect; inconclusive means small, poorly fitted or top-dose-only effect, or another doubt; inactive means no such curve, though single readings can be large; an effect the other way counts as inactive or inconclusive.

COc1ccc(NC(=O)NCc2ccccn2)cc1	none
CCOC(=O)C1=C(c2ccccc2)c2cc(OC)ccc2OC1C(=O)OCC (stereo unspecified)	none
CCN(CC)c1ccc(NC(=O)c2cccc(F)c2)c(C)c1	none
COc1cccc(C2=CC(c3cccc(OC)c3OC)n3nnnc3N2)c1 (stereo unspecified)	RORgamma inh 3.2µM
CCn1c(CNc2ccc(C)cc2C)nnc1SCC(=O)N1CCCc2ccccc21	none
CC(=O)N(C)c1ccc(N=NC2C(=O)N(C(N)=S)N=C2C)cc1 (stereo unspecified)	VP16 counter 2µM, RORgamma inh 1µM (no result: KinaseGlo FLuc)
Cc1[nH]n(-c2ccccc2)c(=O)c1C(=O)Nc1ccccc1	none (no result: KinaseGlo FLuc)
COc1ccc(Cc2n[nH]c(=S)n2N)cc1OC	none
Cc1cc(=O)n(-c2ccc(C(=O)O)cc2)[nH]1	none
COc1cc(C=O)ccc1Oc1cnccn1	none
COc1ccc(-c2ccc(SCC(=O)Nc3nccs3)nn2)cc1OC	none
C/C(=N\NC(=S)NCCc1ccccc1)c1cccc(Br)c1	VP16 counter inconclusive, RORgamma inh 4.47µM
Oc1ccccc1-c1nc(NCc2ccco2)c2ccccc2n1	none
CN1C(=O)Cc2cc(S(=O)(=O)Nc3ccc(Cl)cc3)ccc21	RORgamma inh inconclusive (no result: KinaseGlo FLuc)
O=[N+]([O-])c1ccc(/C=N/Nc2ccccn2)cc1	none (no result: KinaseGlo FLuc)
CC1(C)CC(=O)C(C=Nc2ccc(C(=O)c3ccccc3)cc2N=CC2=C(O)CC(C)(C)CC2=O)=C(O)C1	RORgamma inh 16µM
COc1cc2c(cc1OC)-c1nnc(-c3ccco3)n1C1(CCCC1)C2	none
CC(Cl)C(=O)N1c2ccccc2CCc2ccccc21 (stereo unspecified)	none (no result: KinaseGlo FLuc)
COc1ccc2[nH]cc(CCNc3nc(-c4ccccc4OC)nc4ccccc34)c2c1	none (no result: KinaseGlo FLuc)
CC(=O)COc1cccc2ccc(/C=C/c3ccc(Br)s3)nc12	RORgamma inh inconclusive (no result: KinaseGlo FLuc)
Cn1nnnc1NCc1ccccc1F	RORgamma inh 0.631µM (no result: KinaseGlo FLuc)
Cc1cc(OCC(=O)NC(C)(C)C)ccc1Cl	none
CC(C)COc1cccc(-c2cc(C(=O)N/N=C/c3ccncc3)c3ccccc3n2)c1	VP16 counter inconclusive (no result: KinaseGlo FLuc)
Cc1ccc(-n2nc(C)c(C3C(C#N)=C(N)OC4=C3C(=O)CCC4)c2Cl)cc1 (stereo unspecified)	none
CCOC(=O)CCS(=O)(=O)c1nc(-c2ccccc2)cc(C(F)(F)F)n1	VP16 counter inconclusive
Cc1cccc(NC(=O)c2sc3nc(-c4ccccc4)cn3c2C)n1	none
CCCCCc1ccc(C(=O)CCCC)c(=S)[nH]1	RORgamma inh 2.5µM
CC[C@H](NC(=O)[C@H](CCCN=C(N)N)NC(=O)[C@H](Cc1c[nH]c2ccccc12)NC(=O)[C@@H](N)CS)C(=O)N[C@@H](CCCN=C(N)N)C(=O)N[C@@H](Cc1ccc(O)cc1)C(N)=O	none (no result: KinaseGlo FLuc)
CCCCCCCCCCCC[n+]1ccc2ccccc2c1	VP16 counter 5.01µM, RORgamma inh inconclusive (no result: KinaseGlo FLuc)
CC(C)(C)C(=O)NC(=S)NCCc1ccccc1	VP16 counter inconclusive, RORgamma inh 8.9µM
CC1=NN(C(N)=S)C(=O)C1N=Nc1ccc(C)cc1C (stereo unspecified)	VP16 counter 1.12µM, RORgamma inh 0.501µM
O=C(CC(=O)N/N=C\c1ccccc1)NCCc1ccccc1	none (no result: KinaseGlo FLuc)
COc1ccc(-c2cc(C(=O)N/N=C/c3ccc4c(c3)OCO4)c3ccccc3n2)c(OC)c1	none
Brc1ccc(/C=N/Nc2nc3ccccc3o2)cc1	VP16 counter inconclusive, RORgamma inh 8.9µM (no result: KinaseGlo FLuc)
COc1cc(/C=N/Nc2nc3ccccc3o2)cc(OC)c1O	VP16 counter inconclusive, RORgamma inh inconclusive
CCNC(=S)N/N=C(\C)c1ccc(Cl)s1	VP16 counter 1.4µM, RORgamma inh 0.71µM
O=C(N/N=C/C=C/c1ccccc1)c1cccc(Br)c1	VP16 counter 5.01µM, RORgamma inh 1µM
COc1ccc(C(=O)CCC(=O)N2CCN(c3ccccc3)CC2)cc1	none (no result: KinaseGlo FLuc)
CC(C)Oc1cccc(C(=O)NC(=S)Nc2ccc3c4c(cccc24)CC3)c1	VP16 counter inconclusive, RORgamma inh 11µM (no result: KinaseGlo FLuc)
CCN(CC)c1cc(C)c(C#N)c2nc3ccccc3n12	none (no result: KinaseGlo FLuc)
N#C/C(=C(/O)c1ccco1)c1nc2ccccc2[nH]1	VP16 counter inconclusive, RORgamma inh 7.1µM
Cc1ccc(C(=O)Nc2ccc3c4c(cccc24)CC3)cc1[N+](=O)[O-]	none
COc1ccc(C2CC(c3cccs3)=NN2C(=O)CN2CCCCC2)cc1 (stereo unspecified)	none
CCN1CCN(C(=O)c2cc3cc(F)ccc3[nH]2)CC1	none (no result: KinaseGlo FLuc)
Clc1cccc(Nc2ncnc3c2cnn3-c2ccccc2)c1	VP16 counter 22.4µM, RORgamma inh 10µM
Oc1ccc(C(=S)N2CCCCCC2)cc1	none
O=C(CSc1ccc(Cl)cc1)Nc1cccc(-c2nc3ccccc3[nH]2)c1	VP16 counter 10µM, RORgamma inh inconclusive
O=C(NCCN1CCOCC1)C1CCCN(S(=O)(=O)c2ccc(F)cc2)C1 (stereo unspecified)	none (no result: KinaseGlo FLuc)
COCCN(CCOC)S(=O)(=O)c1ccc(C(=O)Nc2nc(C)c(C(C)=O)s2)cc1	none
C=CCn1c(-c2oc3nc(-c4ccccc4)cc(-c4ccccc4)c3c2N)n[nH]c1=S	RORgamma inh inconclusive
Cn1c(-c2cc(Br)ccc2O)n[nH]c1=S	VP16 counter inconclusive, RORgamma inh inconclusive
COC(=O)c1cc(NC(=O)c2cccc(Cl)c2)c(=O)oc1/C=C/Nc1cc(C)cc(C)c1	none
O=C1[C@H]2[C@H]3[C@H](O)[C@H](O)C/C(=N/OCc4ccccc4)[C@@H]3CC[C@@H]2C(=O)N1c1cccc(Oc2ccccc2)c1	none (no result: KinaseGlo FLuc)
CCCC1(C(=O)OC)C=C2C(=C(c3ccccc3)C(=O)C2C)CN1 (stereo unspecified)	none
COc1ccccc1/C=N/NC(=O)c1ccc(C)nc1	none (no result: KinaseGlo FLuc)
CCOc1cc(C2/C(=C(\O)c3cc(C)ccc3C)C(=O)C(=O)N2CCN(C)C)ccc1O (stereo unspecified)	none
Cc1cccc(C)c1NC(=S)N=Nc1c(O)n(C)c2ccc(S(=O)(=O)N3CCOCC3)cc12	VP16 counter 4.5µM, RORgamma inh 1.3µM
CC1=NN(C(N)=S)C(=O)C1N=Nc1c(Br)cc(Br)cc1Br (stereo unspecified)	VP16 counter 1.26µM, RORgamma inh 1.41µM (no result: KinaseGlo FLuc)
CCc1nnc(NC(=O)c2ccc(S(=O)(=O)N(C)c3ccccc3)cc2)o1	VP16 counter 0.56µM, RORgamma inh 0.45µM
COc1ccc(NCc2ccc([N+](=O)[O-])s2)cc1	VP16 counter inconclusive
NS(=O)(=O)c1ccc(CCNC(=S)NC2CCCC2)cc1	none
CCN(CC)S(=O)(=O)c1cccc(C(=O)Nc2nc3cc4c(cc3s2)OCCO4)c1	none
COC(=O)NC(CC(C)=O)c1ccc(F)cc1 (stereo unspecified)	none (no result: KinaseGlo FLuc)
Clc1ccc(-n2ncc3c(N4CCCCCC4)ncnc32)cc1	VP16 counter 14µM, RORgamma inh inconclusive
CCOc1ccccc1N(C(=O)c1ccccc1Cl)C1=NC(C)(C)CS1	RORgamma inh 18µM
CSc1ccccc1OCc1cc(C(=O)N(C)Cc2cc(C)[nH]n2)no1	none (no result: KinaseGlo FLuc)
COc1ccccc1/C=C/C(=O)Nc1nc(N)n(-c2ccccc2)n1	none (no result: KinaseGlo FLuc)
COc1ccc(NC(=S)NCCSc2ccc(Cl)cc2)c(OC)c1	RORgamma inh 1.1µM
COc1cccc(C(=O)Nc2nc3ccccc3s2)c1	VP16 counter 14.1µM, RORgamma inh 12.6µM (no result: KinaseGlo FLuc)
O=C1N/C(=C/c2ccc(N3CCOCC3)o2)C(=O)N1c1cccc(Cl)c1	VP16 counter 4.5µM, RORgamma inh 3.5µM
COc1cc2nc(N3CCNCC3)nc(N)c2cc1OC	none
